# Assay outcomes deposited in PubChem BioAssay by National Center for Advancing Translational Sciences (NCATS).
# Hits are enriched below; roughly 19% of the tested compounds scored in any of these assays.
# TDP1 inh = qHTS Assay for Inhibitors of Tyrosyl-DNA Phosphodiesterase (TDP1); Tyrosyl-DNA phosphodiesterase 1 (Homo sapiens), Q9NUW8; recombinant TDP1, AlphaScreen DNA substrate cleavage; Potency, µM (highest dose often 130 µM), for inactives: at the highest dose activity change, negative = inhibition, actives largely listed as inhibitors; actives 0.28% (n = 350,000); further: potency means the concentration at half of the fitted maximal effect; on the % scale 0 is the no-effect control and ±100 the full control effect; nearly all actives have a fitted effect of over 40% in size
# Target sequence (Q9NUW8 whole entry, looked up): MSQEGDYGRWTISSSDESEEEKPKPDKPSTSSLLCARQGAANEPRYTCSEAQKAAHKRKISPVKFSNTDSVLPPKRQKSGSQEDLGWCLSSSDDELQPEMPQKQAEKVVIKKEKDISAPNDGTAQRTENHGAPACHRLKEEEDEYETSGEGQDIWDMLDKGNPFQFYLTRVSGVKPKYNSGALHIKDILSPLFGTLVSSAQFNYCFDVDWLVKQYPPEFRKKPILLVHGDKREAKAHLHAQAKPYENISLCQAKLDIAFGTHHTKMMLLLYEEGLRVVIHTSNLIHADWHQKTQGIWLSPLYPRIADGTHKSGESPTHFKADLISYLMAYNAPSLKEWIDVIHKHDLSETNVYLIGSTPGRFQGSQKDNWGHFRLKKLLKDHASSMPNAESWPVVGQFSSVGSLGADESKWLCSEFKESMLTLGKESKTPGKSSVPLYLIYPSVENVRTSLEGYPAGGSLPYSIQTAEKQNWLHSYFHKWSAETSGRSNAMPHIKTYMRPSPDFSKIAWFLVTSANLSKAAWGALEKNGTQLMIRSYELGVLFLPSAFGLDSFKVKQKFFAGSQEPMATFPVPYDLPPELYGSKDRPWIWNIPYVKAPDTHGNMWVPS
#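 Recombinant human Tdp1 (E. coli-expressed, 1 nM final) preincubated with compounds 15 min at room temperature, then 5'-biotin/3'-phosphotyrosine-FITC DNA substrate (15 nM final) added for 5 min. AlphaScreen beads (10 ug/ml final) added 10 min; cleavage lowers signal.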
# DT40 TDP1 no CPT = qHTS for Inhibitors of human tyrosyl-DNA phosphodiesterase 1 (TDP1): qHTS in cells in absence of CPT | DT40 Tdp1-/- hTDP1 cells, no CPT, ATP luminescence, 48 h | Potency, µM (top dose mostly 46.2 µM), without a hit: at the top dose activity change, negative = growth inhibition, actives largely listed as inhibitors | actives 15% (n = 420,000); further: potency means the concentration at half of the fitted maximal effect; on the % scale 0 is the no-effect control and ±100 the full control effect; nearly all actives have a fitted effect of over 55% in size
#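 A cellular qHTS used chicken DT40 cells lacking endogenous Tdp1 but carrying stably transfected human TDP1. Compounds were applied without camptothecin, and cell growth kinetics were judged by ATP-dependent luminescence after ≥48 hr.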
# IL-1B inflam inh = qHTS for Inhibitors of Inflammasome Signaling: IL-1-beta AlphaLISA Primary Screen; THP-1 LPS/ATP IL-1B secretion, AlphaLISA, 16 h; active compounds read low; activity change, % at 57.5 µM; actives 4.7% (n = 360,000); in the data active means activity change below about -50%; inconclusive means mostly about -30% to -49%; further: on the % scale 0 is the no-effect control and ±100 the full control effect
#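 Secreted IL-1B measured by AlphaLISA bead assay after 16 h compound exposure of THP-1 cells; compounds (final up to 57.5 uM) added 1 h before LPS (250 ng/mL) and ATP (1.25 mM) stimulation; lower signal means less secretion.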
# TGFb SMAD3 inh = qHTS for Inhibitors of TGF-b; HepG2 CAGA-GFP TGF-b/SMAD3 reporter, GFP fluorescence, 18 h; TGF-beta stimulated, 500 pg/mL final; Potency, µM (titrated, usually from 46.1 µM), for the others: at the highest dose activity, negative = inhibition, actives largely listed as inhibitors; actives 1.2% (n = 410,000); AID 588855, 2011; further: potency means the concentration at half of the fitted maximal effect; on the % scale 0 is the no-effect control and ±100 the full control effect; nearly all actives have a fitted effect of over 65% in size
#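 HEPG2 CAGA-GFP reporter cells (1000/well, DMEM with 1% FBS) received compounds, then recombinant TGF-beta at 500 pg/mL final for 18 hours at 37 degrees C. Per-cell GFP summed per well was normalised to unstimulated and stimulated DMSO controls before curve fitting.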
# DT40 TDP1 CPT = qHTS for Inhibitors of human tyrosyl-DNA phosphodiesterase 1 (TDP1): qHTS in cells in presence of CPT. chicken DT40 Tdp1-/-;hTDP1 cells + 20 nM CPT, ATP luminescence, 48 h. Potency, µM (doses to about 46.2 µM), for inactives: at the top dose activity change, negative = growth inhibition, usual class: inhibitors. actives 12% (n = 420,000). AID 686979, 2013; further: potency means the concentration at half of the fitted maximal effect; on the % scale 0 is the no-effect control and ±100 the full control effect; nearly all actives have a fitted effect of over 55% in size
#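 Chicken DT40 Tdp1-/- cells complemented with human TDP1, 400 cells/well, exposed to compounds plus 20 nM camptothecin for at least 48 h at 37 C; viability read as ATP content by CellTiter-Glo luminescence.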
# HepG2 viability = qHTS for Inhibitors of TGF-b: Cytotox Counterscreen; HepG2 CAGA-GFP viability, ATP luminescence, 18 h; actives 0.76% (n = 410,000); Potency, µM (series often up to 46.1 µM), for the others: at the highest dose activity change, negative = cytotoxicity, hits mostly cytotoxic; further: potency means the concentration at half of the fitted maximal effect
#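 CellTiter-Glo luminescence gave cytotoxicity after 18 hours at 37 degrees C. The cells were HepG2 CAGA-GFP in 1% FBS DMEM, stimulated with 500 pg/mL TGF-beta after compound addition. %Activity was normalised to no-cell wells (complete cell-killing) and DMSO (no toxicity), and curves were fitted and classified.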
# * hit, by the source's call; ? = inconclusive; · = not tested or not shown; [ ] = remark or other dose. Unless noted, the call rests on the fitted dose curve; in most records, active means well fitted curve in the direction sought with a large enough effect; inconclusive means small, poorly fitted or top-dose-only effect, or another doubt; inactive means no such curve, though single readings can be large; an effect the other way counts as inactive or inconclusive.
SMILES,TDP1 inh,DT40 TDP1 no CPT,IL-1B inflam inh,TGFb SMAD3 inh,DT40 TDP1 CPT,HepG2 viability
COCCn1c(SCC(=O)NNC(=O)Cc2ccccc2)nc2ccccc2c1=O,4.8%,-24.7%,-3.4,-21.3%,6.9%,-14.0%
Cc1ccc(NC(=S)Nc2ccc(OC(F)F)c(Cl)c2)cc1F,5.0%,?,-95.0*,?,?,-38.1%
Cc1cccc(NC(=O)C(=O)c2cc(C)n(-c3ccccc3)c2C)c1C,11.4%,?,·,-0.3%,-7.6%,-14.7%
Cc1cnc2c(C)cccc2c1C,·,0.224µM*,·,-7.0%,-128.8%,26.0%
Brc1cccc(-c2nc3c4ccccc4ccn3c2Cc2ccccc2)c1,·,?,6.8,?,20.6µM*,-26.2%
CCc1nc2ccc(C(=O)NCc3ccccc3OC)cn2c1N(C)C(=O)Cc1ccccc1,·,?,7.2,0.0%,?,-1.8%
N#CC1C(=O)NC(=O)CC12CCCCC2 (centres undefined),·,3.5%,-4.3,20.3%,24.2%,2.7%
OC(c1cccc(Cl)c1)c1nc(-c2ccc(Cl)cc2)cs1 (centres undefined),·,?,-0.1,12.6µM*,?,12.6µM*
Brc1ccc2c(c1)CN1CCCC1=N2,·,20.6µM*,-7.6,3.9%,13µM*,0.2%
CCOC(=O)Cc1csc(NC(=O)CSc2nnc(-c3ccc(NS(=O)(=O)CC)cc3)o2)n1,·,-6.5%,5.9,-9.4%,-28.3%,-3.3%
CCn1c(SC)nnc1C1CCCN(CC(=O)Nc2ccccc2N2CCOCC2)C1 (centres undefined),16.1%,-13.6%,-6.2,-23.3%,0.7%,-30.5%
CCN(CC)c1ccc(-c2nc(-c3ccccc3C)no2)cc1[N+](=O)[O-],11.4%,?,·,-15.7%,?,4.3%
COc1ccc(NC(=O)CN(c2ccccc2)S(=O)(=O)c2ccccc2)c(OC)c1,·,?,9.5,6.0%,?,6.1%
COc1ccc(N2C(N)=C(C#N)C(c3ccsc3)C3=C2CCCC3=O)c(OC)c1 (centres undefined),-5.3%,0.6%,-1.6,3.4%,3.7%,-1.3%
CCOc1ccccc1NC(=O)CN1C(=O)CC(c2ccc(C)c(C)c2)=Nc2ccccc21,5.8%,-14.4%,·,23.0%,-6.4%,-12.4%
COC(=O)c1ccc(CNC(=O)c2nc(Cn3nc(C)c(Br)c3C)no2)cc1,4.5%,·,·,?,·,-18.8%
NC1(C#Cc2ccc3c(=O)c4ccccc4sc3c2)CCCCC1,1.4%,?,-28.5,-18.0%,25.9µM*,-33.8%
CCOC(=O)CCCCCC(=O)Nc1ccc2c(c1)CC(=O)N([C@H](C)CO)C[C@H](C)[C@H](CN(C)S(=O)(=O)c1ccc(OC)cc1)O2,4.2%,-17.5%,17.9,?,?,-33.9%
CCOC(=O)N1CCN(CC(=O)Nc2sccc2C#N)CC1,5.3%,14.6µM*,68.0,-8.9%,20.6µM*,7.3%
CCCCN(CC)C(=O)Cn1c(=O)n(-c2ccc(OCC)cc2)c(=O)c2c3c(sc21)CCC3,3.6%,?,·,-0.5%,?,2.5%
COCC1CCN(C(=O)c2cc(COc3ccc4ncccc4c3)on2)CC1,2.4%,8.2µM*,32.7,-26.3%,3.66µM*,-20.7%
